High-throughput results as filed in PubChem.
A selection: hits, their analogues and other compounds. The true share with any hit is near 1.5%.
AF4-AF9 inh: MLL-AF4/AF9 protein interaction inhibition; P42568; inhibition, % at 10 µM; AID 651704; AlphaScreen, biotin-AF4 peptide binding to FLAG-AF9; 350,000 compounds, 0.47% hits;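 active = every replicate reaching a set inhibition limit, whatever the replicate mean, cut at about 25% in these data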
miR-122 sensor: miR-122 inhibition in Huh7 cells; 340,000 compounds, 0.3% hits; Huh7 miR-122 Renilla luciferase sensor, 48 h; neutral wells = 0, positive control = 100; AID 602342; activation (reporter increase), % at 12.5 µM;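 active = mean replicate activation score at least 90 and every replicate individually at or above 90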;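 note: higher luciferase means less miR-122 activity so hits act as miR-122 inhibitors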
RAD52 anneal inh: inhibitors of human RAD52 DNA annealing; P43351; recombinant RAD52 DNA annealing, FRET fluorescence; inhibition, % at 18.7 µM; 360,000 compounds, 0.46% hits; AID 651710;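 active = every replicate showing at least 50% inhibition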
Target sequence (P43351 whole entry, looked up): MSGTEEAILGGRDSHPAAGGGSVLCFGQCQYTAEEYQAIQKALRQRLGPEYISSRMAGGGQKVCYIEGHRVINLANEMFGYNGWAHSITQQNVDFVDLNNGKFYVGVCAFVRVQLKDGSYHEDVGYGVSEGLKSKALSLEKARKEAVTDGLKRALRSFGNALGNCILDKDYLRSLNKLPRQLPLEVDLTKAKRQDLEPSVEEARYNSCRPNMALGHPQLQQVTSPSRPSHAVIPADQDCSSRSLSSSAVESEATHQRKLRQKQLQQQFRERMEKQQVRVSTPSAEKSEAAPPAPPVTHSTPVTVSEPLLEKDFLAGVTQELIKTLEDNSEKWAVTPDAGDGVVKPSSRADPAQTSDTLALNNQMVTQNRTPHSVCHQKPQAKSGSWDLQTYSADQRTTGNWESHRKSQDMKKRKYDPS
NSD2 HMT inh: NSD2 (human) methyltransferase inhibition. O96028. NSD2 peptide methylation, AlphaScreen, 120 min. inhibition, % at 12.5 µM. 310,000 compounds, 0.54% hits. AID 743445; in the data active = inhibition above about 50%
Casp6 inh: inhibitors of human caspase-6; AID 686996; inhibition, % at 12.5 µM; P55212; 350,000 compounds, 0.53% hits; purified caspase-6, Z-VEID-R110 cleavage fluorescence;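 active = mean inhibition across replicates at least about 35%, with every replicate also reaching that limit, limit read from the data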
Target sequence (P55212 24-179 limits assumed): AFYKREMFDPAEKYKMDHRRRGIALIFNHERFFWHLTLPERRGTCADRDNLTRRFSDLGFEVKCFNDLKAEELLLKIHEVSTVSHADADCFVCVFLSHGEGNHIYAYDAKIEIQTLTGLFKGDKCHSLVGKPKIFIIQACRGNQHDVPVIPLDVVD
Target sequence (P55212 194-293 limits assumed): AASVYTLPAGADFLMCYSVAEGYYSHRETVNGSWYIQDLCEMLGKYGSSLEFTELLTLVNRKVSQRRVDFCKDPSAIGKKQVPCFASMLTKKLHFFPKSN
Large screens that a line does not name were inactive; ! = not active in a repeat; [ ] = remark or other dose.

CC[C@H](C)[C@H](NC(N)=O)C(=O)NNC(=O)c1ccc(COc2cccc3cccnc23)cc1	AF4-AF9 inh 35 (no result: NSD2 HMT inh)
Cc1noc(C)c1NC(=O)N(C)C[C@@H]1Oc2ccc(NC(=O)CCCCCC(=O)Nc3ccccc3N)cc2C(=O)N([C@H](C)CO)C[C@H]1C	none (no result: miR-122 sensor, RAD52 anneal inh, NSD2 HMT inh, Casp6 inh)
CO[C@@H]1CN(C)C(=O)c2cc(NC(=O)c3ccccc3)ccc2OC[C@H](C)N(CC2CC2)C[C@@H]1C	none (no result: AF4-AF9 inh, RAD52 anneal inh, NSD2 HMT inh, Casp6 inh)
C[C@@H]1CN([C@@H](C)CO)C(=O)c2cccc(NC(=O)Nc3ccc4c(c3)OCO4)c2O[C@@H]1CN(C)CC1CC1	AF4-AF9 inh 25 (no result: miR-122 sensor, NSD2 HMT inh)
C[C@@H]1CN([C@@H](C)CO)C(=O)Cc2cc(N(C)C)ccc2O[C@@H]1CN(C)Cc1ccc(Cl)c(Cl)c1	AF4-AF9 inh 43 (no result: NSD2 HMT inh)
C[C@H]1CN([C@@H](C)CO)S(=O)(=O)c2ccc(C3=CCCCC3)cc2O[C@@H]1CN(C)C(=O)C1CCCCC1	none (no result: NSD2 HMT inh)
O=C(O)c1cccc(-n2cccc2/C=C2\SC(=O)N(Cc3ccccc3F)C2=O)c1	Casp6 inh 86 (no result: miR-122 sensor)
C[C@@H]1CN([C@H](C)CO)C(=O)c2cccc(NC(=O)C3CCOCC3)c2O[C@@H]1CN(C)Cc1ccc2c(c1)OCO2	none (no result: NSD2 HMT inh)
Cc1ccc(NC(=O)CSc2nnc(CSc3nc(C)cc(C)n3)n2Cc2ccco2)c(C)c1	none (no result: AF4-AF9 inh, RAD52 anneal inh, Casp6 inh)
CNC(=S)Nc1ccc(N2CCCC2)c(S(=O)(=O)Nc2ccc(OC)cc2)c1	miR-122 sensor 109
O=C(CCN1CCN(c2ccccc2)CC1)N/N=C/c1ccc(O)c(O)c1O	Casp6 inh 65.3
Cc1cc(-c2nn(-c3ccccc3F)cc2CNCCc2cnc[nH]2)c(C)s1	AF4-AF9 inh 29
CCCNC(=O)N1C[C@@H](O)COC[C@@H]2O[C@H](CC(=O)N3CCC(Cc4ccccc4)CC3)CC[C@H]21	none (no result: NSD2 HMT inh)
COCC#Cc1cnc2c(c1)C(=O)N([C@@H](C)CO)C[C@H](C)[C@@H](CN(C)C)O2	none (no result: NSD2 HMT inh)
CCO/C=C1/C(=O)N(c2ccccc2OC)C(=O)c2ccccc21	Casp6 inh 38
CN(C(=O)Nc1ccccc1)C1CCS(=O)(=O)C1 (configuration not stated)	none (no result: AF4-AF9 inh, RAD52 anneal inh, Casp6 inh)
Cc1noc(C)c1NC(=O)Nc1cccc2c1O[C@@H](CN(C)Cc1ccc(Cl)c(Cl)c1)[C@@H](C)CN([C@H](C)CO)C2=O	miR-122 sensor 114.1[16.7 µM] (no result: NSD2 HMT inh)
C[C@@H]1CCCCO[C@H](CN(C)C)[C@@H](C)CN([C@@H](C)CO)C(=O)c2cc(NS(=O)(=O)c3ccc(Cl)cc3)ccc2O1	none (no result: NSD2 HMT inh)
C[C@@H]1CCCCO[C@@H](CN(C)CC2CC2)[C@@H](C)CN([C@H](C)CO)C(=O)c2cc(NS(=O)(=O)c3cn(C)cn3)ccc2O1	none (no result: NSD2 HMT inh)
C[C@@H]1CCCCO[C@@H](CN(C)CC2CCCCC2)[C@H](C)CN([C@@H](C)CO)C(=O)c2cc(NC(=O)Nc3ccc4c(c3)OCO4)ccc2O1	none (no result: NSD2 HMT inh)
Nc1c(/C=C2/C=CC(=O)C(O)=C2)c(=O)nc2sc(CC(=O)N3CCCC3)nn12	NSD2 HMT inh 119, Casp6 inh 48
COc1ccc(NC(=O)C2(C)CCN2Cc2ccc(SC)cc2)cc1OC (configuration not stated)	none
Cc1nnc(NC(=O)c2cc(-c3ccco3)nc3ccccc23)s1	Casp6 inh 53 (no result: miR-122 sensor)
Cc1noc(C)c1NC(=O)Nc1ccc2c(c1)CC(=O)N([C@@H](C)CO)C[C@H](C)[C@@H](CN(C)CC1CC1)O2	none (no result: NSD2 HMT inh)
CSc1nsc(SCC(=O)Nc2cccc(C(=O)O)c2)n1	none
COCCN=c1scc(-c2cccs2)n1/N=C/c1ccc(O)c(O)c1O	AF4-AF9 inh 53.3 (no result: miR-122 sensor, NSD2 HMT inh)
O=C(Nc1cccc(C(=O)N2CCOCC2)c1)c1ccc([N+](=O)[O-])cc1	Casp6 inh 41.7 (no result: miR-122 sensor)
Cc1cc(N=Nc2ccc(C)c(N=Nc3cc(C)c(N)cc3N)c2)c(N)cc1N	AF4-AF9 inh 63, RAD52 anneal inh 80
CN1CCCCN2[C@H](CO)[C@H](c3ccc(C#Cc4ccccc4F)cc3)[C@H]2C1	RAD52 anneal inh 69.1 (no result: NSD2 HMT inh)
CCCNC(=O)NC[C@@H]1CC[C@H]2[C@H](CN2C(=O)C2CCOCC2)O1	none (no result: miR-122 sensor, NSD2 HMT inh)
CCSc1nnc(NC(=O)CSc2sc3c(O)cc(=O)[nH]c3c2C#N)s1	Casp6 inh 44
Cc1nn(CC(=O)Nc2nnc(CC(=O)N3CCCC3)s2)c(=O)c2ccccc12	none (no result: AF4-AF9 inh, RAD52 anneal inh, Casp6 inh)
CCOC(=O)C1=C(C)NC2=C(C(=O)CC(C)(C)C2)C1c1ccc(N(C)C)cc1 (configuration not stated)	none (no result: AF4-AF9 inh, RAD52 anneal inh, Casp6 inh)
CCOC(=O)c1ccc2nc(NC(=O)C(C)C)sc2c1	none (no result: NSD2 HMT inh)
O=C(O)c1ccc(-c2ccc(/C=c3/sc4nc5ccccc5n4c3=O)o2)cc1Cl	Casp6 inh 58 (no result: miR-122 sensor, NSD2 HMT inh)
CCN1CCN(CCNC(=O)c2ccc(/C=C3/Sc4ccccc4N(Cc4cccc(Cl)c4)C3=O)cc2)CC1	none (no result: AF4-AF9 inh, miR-122 sensor, NSD2 HMT inh)
CC(NC(=S)NC1CCCCC1)c1ccc(C(C)(C)C)cc1 (configuration not stated)	Casp6 inh 42
FC(F)(F)c1cc(CCN2CCNC[C@@H]2Cc2ccccc2)cc(C(F)(F)F)c1	AF4-AF9 inh 27 (no result: miR-122 sensor, NSD2 HMT inh)
COc1ccc(C)cc1NC(=O)c1cc(S(=O)(=O)N2CCC3(CC2)OCCO3)ccc1F	none
O=C(O)C1CCCCC1C(=O)Nc1nc(-c2ccc(Cl)s2)cs1 (configuration not stated)	Casp6 inh 46.1 (no result: miR-122 sensor)
C[C@@H]1CN([C@@H](C)CO)C(=O)c2cc(N(C)C)ccc2O[C@@H](C)CCCCO[C@H]1CN(C)C(=O)CCC(F)(F)F	none (no result: NSD2 HMT inh)
C[C@@H]1CN([C@H](C)CO)C(=O)c2ccccc2-c2ccccc2CO[C@@H]1CN(C)S(=O)(=O)c1ccsc1	none (no result: miR-122 sensor, NSD2 HMT inh)
O=C(NCC(=O)N1CC=C(c2ccccc2)CC1)c1ccccc1Br	Casp6 inh 80
C[C@@H]1CCCCO[C@@H](CN(C)C)[C@H](C)CN([C@@H](C)CO)C(=O)c2cc(NC(=O)Nc3cccc4ccccc34)ccc2O1	none (no result: NSD2 HMT inh)
C[C@H]1CN([C@@H](C)CO)C(=O)Cc2cc(N(C)C)ccc2O[C@H]1CN(C)Cc1ccc(Cl)c(Cl)c1	none (no result: AF4-AF9 inh, RAD52 anneal inh, NSD2 HMT inh, Casp6 inh)
CCC(=O)N1CC2(C1)CN(C(=O)CN1CCOCC1)[C@@H](CO)c1c2c2ccc(OC)cc2n1C	none (no result: miR-122 sensor, NSD2 HMT inh)
COc1ccc(NC(=O)N(C)C[C@H]2Oc3c(NC(=O)C4CCCCC4)cccc3C(=O)N([C@@H](C)CO)C[C@H]2C)cc1	none (no result: NSD2 HMT inh, Casp6 inh)
C[C@H](CO)N1C[C@H](C)[C@@H](CN(C)Cc2ccc(Cl)c(Cl)c2)Oc2c(NS(=O)(=O)c3cccs3)cccc2C1=O	miR-122 sensor 95! (no result: NSD2 HMT inh)
Oc1c(N=Nc2nn[nH]n2)ccc2ccccc12	Casp6 inh 93.8 (no result: miR-122 sensor, NSD2 HMT inh)
CC1(C)OC(=O)C(=Cc2ccc(-c3ccc(Cl)c(C(=O)O)c3)o2)C(=O)O1	Casp6 inh 58 (no result: miR-122 sensor, NSD2 HMT inh)
CN1CCc2cc3c(c4c2[C@H]1[C@H](O)c1ccccc1-4)OCO3	Casp6 inh 49 (no result: miR-122 sensor, NSD2 HMT inh)
Cc1ccc(C2CN(C)C3(C(=O)Nc4ccccc43)C23COc2ccccc2C3=O)cc1 (configuration not stated)	miR-122 sensor 295.3 (no result: AF4-AF9 inh, RAD52 anneal inh, Casp6 inh)
COc1cc(CN2CCc3ccccc3C2)cc([N+](=O)[O-])c1O	Casp6 inh 47.4
COc1ccc(S(=O)(=O)Nc2ccc3c(c2)C(=O)N([C@@H](C)CO)C[C@@H](C)[C@H](CN(C)S(=O)(=O)c2c(C)noc2C)OCCCC[C@H](C)O3)cc1	none (no result: NSD2 HMT inh)
COc1ccc(Nc2ccc(OC)cc2)cc1	AF4-AF9 inh 81.0 (no result: NSD2 HMT inh)
COc1cccc(-c2ccc(C3[C@@H]4CN(Cc5cccc(F)c5)C[C@H]3N4)cc2)c1 (some centres not stated)	RAD52 anneal inh 53.3 (no result: miR-122 sensor, NSD2 HMT inh)
